OTUD3 inh – human OTUD3 deubiquitinase inhibition | 47,000 compounds, 0.7% hits | AID 1645858 | inhibition, % at 25 µM | purified OTUD3, Ub-rhodamine fluorescence, 2 h | Q5T2D3
USP10 inh – blocks human USP10 ubiquitin-rhodamine cleavage | AID 1645856 | inhibition, % at 20 µM | 47,000 compounds, 1.1% hits | Q14694 | purified USP10, Ub-rhodamine fluorescence, 60 min
USP28 inh – blocks human USP28 ubiquitin-rhodamine cleavage; inhibition, % at 25 µM; purified USP28, Ub-rhodamine cleavage fluorescence, 30 min; Q96RU2; AID 1645857; 47,000 compounds, 3% hits
UCHL1 inh – inhibitors of human UCHL1 deubiquitinase | P09936 | purified UCHL1, Ub-rhodamine cleavage fluorescence | inhibition, % at 20 µM | 47,000 compounds, 0.2% hits
USP7 inh – inhibitors of human USP7 deubiquitinase | purified USP7, Ub-rhodamine cleavage fluorescence | Q93009 | inhibition, % at 20 µM | 47,000 compounds, 0.3% hits | AID 1645854
USP8 block – inhibitors of human USP8 deubiquitinase | inhibition, % at 20 µM | purified USP8, Ub-rhodamine cleavage fluorescence, 30 min | 47,000 compounds, 4.2% hits
* hit, by the source's call; / = no result shown. An excerpt weighted towards active compounds, which were near 6.8% of everything screened. Cut-off read from the data, not from the text of the source: active = inhibition above about 30%; inactive = the rest.

SMILES	OTUD3 inh	USP10 inh	USP28 inh	UCHL1 inh	USP7 inh	USP8 block
O=C(/C=C/c1ccc(F)cc1)Nc1ccc2c(c1)OCCO2	2	6	86*	5	2	6
CC(C)Cn1c(=O)c2nscc2n(CC(=O)NCc2ccccc2)c1=O	1	-7	-4	10	-48	39*
CCC(C(=O)NCc1ccncc1)N(c1cccc(Cl)c1)S(C)(=O)=O (centres undefined)	32*	3	9	3	-13	-6
O=C(c1noc2c1CCCC2)N1CCCC1c1ccnc(=O)[nH]1 (centres undefined)	-7	-7	-11	-10	-12	-13
COc1ccccc1-c1noc(-c2nn(-c3ccc(C)c(C)c3)ccc2=O)n1	-26	-4	-2	0	-25	-4
CCC(=O)Nc1nc2cc(NC(=O)Nc3ccc(OC)c(OC)c3)ccc2s1	0	-3	19	-2	3	-3
COc1ccc(OC)c(-n2c(SCC(=O)N3CCc4ccccc43)nnc2-c2cccc(S(=O)(=O)N(C)C)c2)c1	32*	7	43*	10	8	11
Cc1cccc(NC(=O)C(=O)NCC(c2cccnc2)N2CCc3ccccc3C2)c1 (centres undefined)	-9	-5	7	2	0	61*
Cc1cc(C(=O)N2CCCC2c2ccc3c(c2)OCCCO3)c2c(C)noc2n1 (centres undefined)	6	-3	1	-2	-1	5
Oc1cc(OCCN2CCCCC2)ccc1-c1[nH]ncc1-c1ccccc1	-1	0	3	2	1	66*
Cc1ccc2c(c1)N(Cc1nc(-c3ccc(F)cc3)no1)C(=O)CO2	-1	-1	51*	-2	-2	-8
COc1ccc(C)cc1NC(=O)c1cc(S(=O)(=O)N(C)C2CCCCC2)ccc1F	-5	5	-7	1	3	9
O=C(Nc1ccc2c(c1)OCO2)c1ccc2nc(C(F)(F)F)sc2c1	3	0	12	-2	3	55*
CCOC(=O)c1cc2c(ccn2C)n1CC(=O)N1CCN(C(=O)c2ccco2)CC1	-132	-6	-113	-10	-11	37*
CS(=O)(=O)c1ccc(CN2CCCn3c(nc4ccccc43)C2)cc1	-5	1	0	0	4	-7
O=C(CNC(=O)c1ccc2nc(-n3cccc3)sc2c1)NCc1cccc(Cl)c1	-30	0	-29	-11	8	69*
COc1cc(CNC(=O)c2cnc(N3CCCCC3)nc2C)cc(OC)c1OC	13	1	8	3	3	2
CN1[C@H]2CCN(C(=O)C3CC3)CC[C@@H]2Oc2ccccc2S1(=O)=O	-1	2	2	-1	-1	1
Cc1ccc(NC(=O)c2cc(-c3cccnc3)n[nH]2)cc1F	29	26	34*	12	-2	99*
CC(=O)c1ccc(NC(=O)C2CC(=O)Nc3nc(SCc4ccccc4)nn32)cc1 (centres undefined)	8	30*	7	2	3	15
CCCC12CN3CC(CCC)(CN(C1)C3[C@@H](O)[C@H](O)[C@H](O)CO)C2=O (some centres undefined)	19	3	7	1	1	21
OC(c1ccc2c(c1)OCO2)c1ncc(-c2ccc(Cl)cc2)[nH]1 (centres undefined)	-14	-6	-4	-3	-3	5
Cc1cccc(/C=C/c2nc3ccc([N+](=O)[O-])cc3s2)c1	-11	4	-10	7	8	87*
N#Cc1cccc(NC(=O)COC(=O)c2ccccc2OCc2ccc(Cl)cc2)c1	2	5	8	-1	-2	0
CC(C)C(NC(=O)COc1ccccc1)C(=O)N1CCc2[nH]c3ccccc3c2C1 (centres undefined)	-25	-4	-16	-3	-10	63*
SMILES	OTUD3 inh	USP10 inh	USP28 inh	UCHL1 inh	USP7 inh	USP8 block
O=C(NCCc1nc2ccccc2[nH]1)c1[nH]nc2c1CCc1ccccc1-2	4	-2	18	0	6	14
Cc1cc(NC(=O)CSc2nnc(-c3cccc(Cl)c3)o2)no1	4	-1	3	1	3	2
CS(=O)(=O)N(Cc1ccco1)Cc1cc2ccccc2[nH]c1=O	8	-1	4	1	-2	-2
CN(C)C(=O)CN1Cc2c(C(=O)N3CC=CC3)ncn2-c2ccccc2S1(=O)=O	5	1	5	5	0	3
N#Cc1ccccc1OCc1csc(-c2ccccc2)n1	-3	5	66*	1	-3	-30
Cc1ccc(CSc2nc3c(c(N4CC(C)OC(C)C4)n2)CCCC3)cc1 (centres undefined)	-4	0	-15	2	4	-1
Cc1snc(Sc2ncc(C(F)(F)F)cc2Cl)c1C#N	-5	2	3	0	-14	-4
CCc1ccc(S(=O)(=O)c2cn(CC(=O)Nc3ccccc3)c3ccccc3c2=O)cc1	-13	46*	-18	0	23	77*
OCCn1c(-c2ccccc2)cn2c(-c3ccccc3)c(-c3ccccc3)nc12	0	5	-6	8	-1	58*
CCOc1ccccc1NC(=O)Cn1c(=O)n(CCCC(=O)NCc2ccc(C)cc2)c(=O)c2sccc21	13	56*	36*	6	36*	47*
O=C(Nc1cc(-c2cccnc2)no1)c1ccc(F)c(F)c1	13	3	38*	7	5	27
CC(C)c1nc2sc3c(SCC(=O)NCc4ccccc4)ncnc3c2c2c1CCC2	-3	-1	/	-5	0	-5
CCc1ccc(NC(=O)Cn2ncc3c(N4CCCC4)ncnc32)cc1	-3	-2	9	1	-5	0
Cc1cc2nc(C3CCCCN3C(=O)c3c(C)noc3C)cc(=O)n2[nH]1 (centres undefined)	0	3	-7	-2	0	-106
Cc1ccc(S(=O)(=O)N[C@H](C(=O)N2CCC(C(=O)NC3(C(=O)O)CCCCC3)CC2)C(C)C)cc1	-4	-1	-4	-2	2	2
CCOC(=O)c1ccc(NC(=O)Cc2sc(Nc3ccc(O)cc3)nc2O)cc1	-2	4	-3	4	-1	0
Cc1ccc(NC(=O)c2cc(-c3ccncc3)n[nH]2)cc1Cl	-3	15	36*	1	16	22
COc1ccc(C(=O)N(O)c2ccccc2)cc1	8	0	4	-2	-5	78*
COc1c2c(cc3cc(O)c4c(=O)cc(C)oc4c13)CCC2=O	28	-3	27	7	-38	0
Cc1cc(O)c2c3c(c(O)cc2c1)C(=O)c1c(O)cccc1C3=O	67*	7	73*	67*	60*	-14
O=S(=O)(Nc1cc(S(=O)(=O)N2CCCCC2)ccc1O)c1ccc2c(c1)OCCCO2	4	7	11	2	3	83*
O=C(CCn1c(=O)c2ccccc2n(Cc2ccccc2F)c1=O)NCc1ccco1	-3	39*	-13	7	-26	8
